Reference: PubChem BioAssay AID1159580 (chemical genetic matrix, 2015)
Out of some 5,500 compounds screened, about 2,000 (36%) were called active. About 18% were inconclusive and are not listed. No stated cut-off is given here; in the data, active means normalized growth mostly below about 0.91 (no sharp cut-off); inconclusive means no clear call, values can overlap the other calls; inactive means mostly above about 0.92. The list shows a part of the results.

Assay: chemical genetic growth profiling, strain panel (AID 1159580);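 further: tested at 20 µM; growth read once vehicle control cultures reached saturation at 30 °C; 1 = growth at the plate median or of vehicle wells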
Details: S. cerevisiae deletion strains, growth OD
[1] = locus YDL101C, strain DUN1, stronger effect = lower value
[2] = locus YHR030C, strain SLT2, stronger effect = lower value

Measured: normalized growth

Cc1c(Cc2ccc(F)cc2)c(=O)oc2cc(O)ccc12
inactive: locus YAR019C, strain CDC15, stronger effect = lower value 0.973 | locus YBL105C, strain PKC1, stronger effect = lower value 0.986 | locus YBR135W, strain CKS1, stronger effect = lower value 0.98 | locus YBR136W, strain MEC1, stronger effect = lower value 0.963 | locus YBR160W, strain CDC28, stronger effect = lower value 0.981 | locus YDL017W, strain CDC7, stronger effect = lower value 0.983 | locus YDL028C, strain MPS1, stronger effect = lower value 0.976 | [1] 0.979 | locus YDL108W, strain KIN28, stronger effect = lower value 0.978 | locus YDL132W, strain cdc53, stronger effect = lower value 0.978 | locus YDL214C, strain PRR2, stronger effect = lower value 0.967 | locus YDR052C, strain DBF4, stronger effect = lower value 0.987 | locus YDR054C, strain cdc34, stronger effect = lower value 0.975 | locus YDR226W, strain ADK1, stronger effect = lower value 0.987 | locus YDR477W, strain SNF1, stronger effect = lower value 0.971 | locus YER123W, strain YCK3, stronger effect = lower value 0.99 | locus YER133W, strain GLC7, stronger effect = lower value 0.977 | locus YFL009W, strain cdc4, stronger effect = lower value 0.973 | locus YFL029C, strain CAK1, stronger effect = lower value 0.97 | locus YFR003C, strain YPI1, stronger effect = lower value 0.985 | locus YFR019W, strain FAB1, stronger effect = lower value 0.988 | locus YFR028C, strain CDC14, stronger effect = lower value 0.972 | locus YGR040W, strain KSS1, stronger effect = lower value 0.954 | locus YGR052W, strain FMP48, stronger effect = lower value 1.02 | locus YGR092W, strain DBF2, stronger effect = lower value 0.944 | locus YHR079C, strain IRE1, stronger effect = lower value 0.91 | locus YHR082C, strain KSP1, stronger effect = lower value 0.968 | locus YHR205W, strain SCH9, stronger effect = lower value 0.958 | locus YIL147C, strain SLN1, stronger effect = lower value 0.983 | locus YJL095W, strain BCK1, stronger effect = lower value 0.923 | locus YJL128C, strain PBS2, stronger effect = lower value 0.956 | locus YJL157C, strain FAR1, stronger effect = lower value 0.966 | locus YJR016C, strain ILV3, stronger effect = lower value 0.982 | locus YJR066W, strain TOR1 (second series), stronger effect = lower value 0.976 | locus YJR066W, strain TOR1, stronger effect = lower value 0.957 | locus YKL048C, strain ELM1, stronger effect = lower value 0.969 | locus YKL067W, strain YNK1, stronger effect = lower value 0.979 | locus YKL101W, strain HSL1, stronger effect = lower value 0.967 | locus YKL193C, strain SDS22, stronger effect = lower value 0.976 | locus YKL203C, strain TOR2, stronger effect = lower value 1.01 | locus YLR113W, strain HOG1, stronger effect = lower value 0.903 | locus YLR133W, strain CKI1, stronger effect = lower value 0.968 | locus YLR403W, strain SFP1, stronger effect = lower value 0.969 | locus YML070W, strain DAK1, stronger effect = lower value 0.999 | locus YMR001C, strain CDC5, stronger effect = lower value 0.978 | locus YMR205C, strain PFK2 (second series), stronger effect = lower value 0.974 | locus YMR277W, strain FCP1, stronger effect = lower value 0.974 | locus YNL006W, strain LST8, stronger effect = lower value 0.975 | locus YNL020C, strain ARK1, stronger effect = lower value 0.96 | locus YNL161W, strain CBK1, stronger effect = lower value 0.974 | locus YNL183C, strain NPR1, stronger effect = lower value 0.939 | locus YNL207W, strain RIO2, stronger effect = lower value 0.97 | locus YNL222W, strain SSU72, stronger effect = lower value 0.976 | locus YNL307C, strain MCK1 (second series), stronger effect = lower value 0.984 | locus YOL078W, strain AVO1, stronger effect = lower value 0.973 | locus YOL136C, strain PFK27, stronger effect = lower value 0.964 | locus YOR061W, strain CKA2, stronger effect = lower value 0.957 | locus YOR119C, strain RIO1, stronger effect = lower value 0.977 | locus YOR231W, strain MKK1, stronger effect = lower value 0.926 | locus YOR329C, strain SCD5, stronger effect = lower value 0.979 | locus YPL031C, strain PHO85, stronger effect = lower value 0.947 | locus YPL153C, strain RAD53, stronger effect = lower value 0.962 | locus YPL204W, strain HRR25, stronger effect = lower value 0.98 | locus YPL209C, strain IPL1, stronger effect = lower value 0.982 | locus YPL256C, strain CLN2, stronger effect = lower value 0.899 | locus YPR025C, strain CCL1, stronger effect = lower value 0.977 | locus YPR106W, strain ISR1, stronger effect = lower value 0.984 | locus YPR111W, strain DBF20, stronger effect = lower value 0.971 | strain NNK1, stronger effect = lower value 0.984 | strain TSCII, stronger effect = lower value 0.978
active: [2] 0.83

CCCc1cc(=O)c2ccc(O)cc2o1
inactive: locus YAL013W, strain DEP1, stronger effect = lower value 0.975 | locus YBR229C, strain ROT2, stronger effect = lower value 1 | locus YCL061C, strain MRC1, stronger effect = lower value 0.976 | [1] 0.947 | locus YDL134C, strain PPH21, stronger effect = lower value 0.996 | locus YDR150W, strain NUM1, stronger effect = lower value 0.967 | locus YEL061C, strain CIN8, stronger effect = lower value 1 | locus YGR078C, strain PAC10, stronger effect = lower value 0.969 | [2] 0.919 | locus YHR087W, strain rtc3, stronger effect = lower value 1.03 | locus YJR043C, strain POL32, stronger effect = lower value 1 | locus YJR075W, strain HOC1, stronger effect = lower value 1.01 | locus YLR039C, strain RIC1, stronger effect = lower value 0.957 | locus YLR058C, strain SHM2 (second series), stronger effect = lower value 0.986 | locus YLR085C, strain ARP6, stronger effect = lower value 0.964 | locus YLR262C, strain YPT6, stronger effect = lower value 1.01 | locus YML094W, strain GIM5, stronger effect = lower value 1.02 | locus YMR219W, strain ESC1, stronger effect = lower value 0.998 | locus YMR263W, strain SAP30, stronger effect = lower value 0.995 | locus YNL128W, strain TEP1, stronger effect = lower value 0.97 | locus YNL153C, strain GIM3, stronger effect = lower value 0.993 | locus YNL298W, strain CLA4 (second series), stronger effect = lower value 0.971 | locus YNL322C, strain KRE1, stronger effect = lower value 0.966 | locus YNR030W, strain Alg12, stronger effect = lower value 0.985 | locus YOL006C, strain TOP1, stronger effect = lower value 0.933 | locus YPL055C, strain LGE1, stronger effect = lower value 1.05 | locus YPL241C, strain CIN2, stronger effect = lower value 0.988 | locus YPR135W, strain CTF4, stronger effect = lower value 0.943
